# Data reported in PubChem BioAssay AID686979 (National Center for Advancing Translational Sciences (NCATS), 2013).
# About 50,000 (12%) of roughly 420,000 compounds were called active. Inconclusive results (about 26%) are left out. Calls follow the shape of the dose curve; as a rule, active = well fitted inhibition curve with a large enough effect; inconclusive = small, poorly fitted or top-dose-only effect; inactive = flat fitted curve, though single readings scatter. For the sample, actives were picked, then their nearest neighbours and some compounds at random.
# Assay: qHTS for Inhibitors of human tyrosyl-DNA phosphodiesterase 1 (TDP1): qHTS in cells in presence of CPT; also: nearly all actives have a fitted effect of over 55% in size
# Details: chicken DT40 Tdp1-/-;hTDP1 cells + 20 nM CPT, ATP luminescence, 48 h; series mostly up to 46.2 µM; activity change, negative = growth inhibition: at the top concentration
# In short: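 Chicken DT40 Tdp1-/- cells complemented with human TDP1, 400 cells/well, exposed to compounds plus 20 nM camptothecin for at least 48 h at 37 C; viability read as ATP content by CellTiter-Glo luminescence.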
# % is scaled to controls: 0 for no effect and ±100 for the full control effect; potency is read from the fitted curve at half-maximal effect.
SMILES,"activity change, negative = growth inhibition",Potency
COc1ccccc1Cc1c(-c2ccc(Cl)cc2)nc2c3ccccc3ccn12,–,25.9 µM (active)
O=c1ccc2c(-c3ccccc3S(=O)(=O)O)c3ccc(O)c(O)c3oc-2c1O,–,16.4 µM (active)
COCC(C)n1c(SCC(=O)NC2CCCCC2C)nc2ccccc2c1=O (stereo not given),-14.7% (inactive),–
COc1ccc(-c2ccc(C(=O)NC(C)C)c3occc23)c(C)c1,–,14.6 µM (active)
CCOC(=O)[C@H]1[C@H]2COc3cc(OC)ccc3[C@@H]2N2C(=O)N(c3ccc(Br)cc3)C(=O)[C@@]12C,–,25.9 µM (active)
CCCSC(=S)NC1CCS(=O)(=O)C1 (stereo not given),–,16.4 µM (active)
COC(=O)C(C)n1cnc2c(nnn2-c2cccc(Cl)c2)c1=O (stereo not given),-12.8% (inactive),–
O=c1ccc2cc(S(=O)(=O)Nc3ccccc3F)ccc2o1,-5.21% (inactive),–
COc1ccccc1OCCOc1ccc(/C=C2\C(=N)N3N=C(C)SC3=NC2=O)cc1,5.82% (inactive),–
Cc1ccn2c(=O)nc(SCC(=O)NCc3ccc4c(c3)OCO4)nc2c1,-23.3% (inactive),–
CCOC(=O)[C@]12CCC=C1N(CCC1=CCCCC1)C(=O)[C@H](CC(=O)NCc1ccc(C)o1)C2,–,16.4 µM (active)
COc1ccc(CCNC(=S)NC(=O)/C=C/c2ccc(C)cc2)cc1OC,-23.2% (inactive),–
O=C(CSC(=S)N1CCOCC1)c1cc(Br)cc(Br)c1O,4.78% (inactive),–
COc1ccc(CC(=O)NCc2nnc(SCC(=O)Nc3nccs3)n2C)cc1,-10.1% (inactive),–
COc1ccccc1CN1CC(C(=O)NCCc2cn[nH]c2)CCC1=O (stereo not given),15.3% (inactive),–
COc1ccccc1OCC(=O)O/N=C(\N)c1ccccn1,-15.9% (inactive),–
O=C(NCC(O)c1nc2ccccc2[nH]1)c1ccc(Br)cc1 (stereo not given),-11.6% (inactive),–
COc1ccc(-c2[nH]ncc2CN(C)Cc2c(C)n[nH]c2C)c(OC)c1,2.49% (inactive),–
COc1ccc(CC(N)c2csc(NC(=O)Nc3ccc(C(C)C)cc3)n2)cc1 (stereo not given),–,6.51 µM (active)
CN1C(=O)c2[nH]nc(-c3ccc(F)cc3)c2C1c1ccccn1 (stereo not given),-21.5% (inactive),–
CN1CCN(c2ccncc2S(=O)(=O)N2CCCC2)CC1,9.33% (inactive),–
Cc1ccc2c(c1)c1c(c(=O)n(-c3ccccc3)c(=O)n1CC(=O)c1ccc(Cl)cc1)n2C,-3.09% (inactive),–
COc1ccc(N2CCN(Cc3nnc(-c4ccccc4)o3)CC2)cc1,-12.2% (inactive),–
CN1OC[C@@H]2CN(C(=O)c3cccnc3)[C@H](c3ccc(N4CCCCC4)cc3)C[C@@H]21,6.47% (inactive),–
Nc1ccc(C(=O)N2CCN(S(=O)(=O)c3ccc(Cl)cc3)CC2)cc1[N+](=O)[O-],-66.4% (inactive),–

SMILES,"activity change, negative = growth inhibition",Potency
O=C1CC[C@@H](C(=O)N2CSC[C@@H]2C(=O)Nc2ccc(C(F)(F)F)cc2)N1,-1.13% (inactive),–
Cn1cccc1C(=O)N1CCc2ccccc2C1,-15.1% (inactive),–
O=C(Cc1ccccc1)Nc1ccc(NC(=O)c2cccnc2)cc1,-28% (inactive),–
COc1ccc2nc(SCc3ccccc3)nc(C)c2c1,6.25% (inactive),–
CCc1nc2ccccc2c(C(=O)OC2CCCCC2=O)c1C (stereo not given),-18.5% (inactive),–
CC(C)C12CN3CC(C(C)C)(CN(C1)C3c1ccc(OCc3ccccc3)cc1)C2=O (stereo not given),0.582% (inactive),–
Cc1cccc(N=C2NN=C(c3c[nH]c4ccccc34)CS2)c1,-9.71% (inactive),–
Cc1ccc(/C=N/NC(=O)CNC(=O)COc2ccccc2)o1,-0.282% (inactive),–
O=C(O)CSc1nnc(-c2ccc3c(c2)OCO3)n1-c1ccccc1,0.195% (inactive),–
COc1ccccc1-n1ccnc1SCC(=O)NC(C)(C)C,-8.23% (inactive),–
COc1ccc(C2CC(=O)Oc3ccc(C(C)(C)C)cc32)cc1 (stereo not given),3.87% (inactive),–
COc1cccc(C(=O)Nc2ccc(N3CCCC3)cc2)c1,–,9.2 µM (active)
Cc1cccc(C)c1NC(=O)N1CC(C)OC(C)C1 (stereo not given),-2.12% (inactive),–
Oc1ccc(Cl)c2c1CCC2,-11.1% (inactive),–
COc1ccc(NC(=O)N2CCCC2C(=O)NCc2ccccc2Cl)cc1 (stereo not given),-17.9% (inactive),–
O=C(Nc1ccccc1)O/N=C1\CCCCC1c1ccc([N+](=O)[O-])cc1[N+](=O)[O-] (stereo not given),-24% (inactive),–
O=C(CSc1ccc(Cl)cc1)NC1CC1,-22.6% (inactive),–
CN(C)c1ccc(C(CC(=O)O)C(=O)O)cc1 (stereo not given),-3.14% (inactive),–
COc1cccc2cc(C(=O)N3CCN(C(=O)c4ccccc4)CC3)c(=O)oc12,-16.3% (inactive),–
O=C(O)c1cccc(S(=O)(=O)Nc2ccc(O)cc2Sc2nc3ccccc3s2)c1,23.1% (inactive),–
COC(=O)c1c(NC(=O)COC(=O)[C@@H](NS(=O)(=O)c2ccccc2)C(C)C)sc2c1CCC2,–,18.4 µM (active)
CCCCOc1ccc(CN2C(=O)C(=O)c3cc(Br)cc(C)c32)cc1OC,–,0.82 µM (active)
CCOC(=O)c1sc(NC(=O)C2CSC3(C)CCC(=O)N23)nc1C (stereo not given),6.57% (inactive),–
Cc1ccc2nc(-c3ccc(Br)cc3)cn2c1,1.32% (inactive),–
O=C(CSc1n[nH]c(-c2cccs2)n1)N1CCCCC1,0.0429% (inactive),–
